Assay results as given in PubChem BioAssay (NCI).
About 79,000 compounds went through this panel and 15% of them were active in at least one assay; those are over-represented in the sample as a whole. Calls of active or inactive are those of the source. Cut-off read from the data, not from the text of the source: active = growth inhibition above about 70%; inactive = the rest.

Legend:
[1] = NCI Yeast Anticancer Drug Screen. Data for the rad52 strain (AID 147);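 note: 0% = growth of vehicle-treated control cultures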; conditions: S. cerevisiae rad52 mutant growth inhibition, active compounds read high
In short: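 Compounds are applied to a genetically defined yeast strain lacking normal DNA damage repair, and inhibition of growth is expressed relative to cultures given vehicle only.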

[2] = NCI Yeast Anticancer Drug Screen. Data for the wt1 strain (AID 149);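 note: 0% = growth of vehicle-treated wt1 cultures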; conditions: S. cerevisiae wt1 strain (SPY 50644) growth inhibition, active compounds read high
In short: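 Readout: yeast growth inhibition, normalised to vehicle controls, in the wt1 strain exposed to test compounds.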

[3] = NCI Yeast Anticancer Drug Screen. Data for the rad50EPP+ strain (AID 151);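 note: 0% = growth of vehicle-treated control cultures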; conditions: S. cerevisiae rad50 mutant strain, active compounds read high
In short: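 Compounds were applied to the rad50EPP+ yeast strain, which bears a defined DNA repair alteration, and growth inhibition was determined relative to vehicle-treated cultures.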

[4] = NCI Yeast Anticancer Drug Screen. Data for the mgt1 strain (AID 153); conditions: S. cerevisiae mgt1 mutant growth inhibition, active compounds read high
In short: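 Strain: mgt1 yeast, one of a set carrying defined DNA damage repair or cell cycle control alterations. Compound-treated growth compared with vehicle.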

[5] = NCI Yeast Anticancer Drug Screen. Data for the rad50 strain (AID 155);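 note: 0% = growth of vehicle-only cultures of the same strain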; conditions: S. cerevisiae rad50 strain growth inhibition, active compounds read high
In short: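 Compounds were tested on a yeast strain with an engineered DNA damage repair alteration; the reported value is growth inhibition normalised to vehicle treatment.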

[6] = NCI Yeast Anticancer Drug Screen. Data for the mec2-1 strain (AID 157); conditions: S. cerevisiae mec2-1 strain, active compounds read high
In short: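 Strain: mec2-1 (DNA repair/cell cycle alteration). Compound exposure, then growth measured; inhibition expressed relative to vehicle.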

[7] = NCI Yeast Anticancer Drug Screen. Data for the rad14 strain (AID 159);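 note: 0% = growth of vehicle-treated control cultures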; conditions: S. cerevisiae rad14 strain growth inhibition, active compounds read high
In short: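 Compound-treated yeast with a defined DNA-repair lesion; growth inhibition normalised to vehicle-treated cultures.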

[8] = NCI Yeast Anticancer Drug Screen. Data for the sgs1 mgt1 strain (AID 161);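 note: 0% = growth of cultures given vehicle only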; conditions: S. cerevisiae sgs1 mgt1 strain, active compounds read high
In short: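 Inhibition of yeast growth, normalised to vehicle-treated controls, is reported for a strain bearing genetic alterations in DNA damage repair.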

[9] = NCI Yeast Anticancer Drug Screen. Data for the CLN2oe strain (AID 163);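 note: 0% = growth of vehicle-only control cultures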; conditions: S. cerevisiae CLN2oe strain, active compounds read high
In short: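 Growth of a genetically modified yeast strain is measured after compound exposure and compared with cultures given vehicle alone.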

[10] = NCI Yeast Anticancer Drug Screen. Data for the cln2 rad14 strain (AID 165);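 note: 0% = growth equal to vehicle treated cultures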; conditions: S. cerevisiae cln2 rad14 strain, active compounds read high
In short: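 Compounds are applied to the cln2 rad14 yeast strain, and growth is then compared with that of vehicle-treated cultures to give inhibition.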

[11] = NCI Yeast Anticancer Drug Screen. Data for the bub3 strain (AID 167); conditions: S. cerevisiae bub3 mutant strain, active compounds read high
In short: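 Growth of a checkpoint-deficient yeast mutant is measured after compound exposure. Values represent inhibition relative to vehicle.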

[12] = NCI Yeast Anticancer Drug Screen. Data for the wt2 strain (AID 169);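 note: 0% = growth of vehicle-treated yeast cultures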; conditions: S. cerevisiae wt2 strain growth inhibition, active compounds read high
In short: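 This strain belongs to a panel of yeast strains with defined genetic alterations in DNA damage repair or cell cycle control. Compounds are applied, and growth inhibition is measured against vehicle-treated cultures.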

[13] = NCI Yeast Anticancer Drug Screen. Data for the mlh1 strain (AID 171);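 note: 0% = growth of vehicle-treated control cultures of the same strain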; conditions: S. cerevisiae mlh1 strain growth inhibition, active compounds read high
In short: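 Growth of the mutant yeast strain after compound exposure, expressed as inhibition relative to vehicle-only controls.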

[14] = NCI Yeast Anticancer Drug Screen. Data for the mlh1 rad18 strain (AID 175); conditions: S. cerevisiae mlh1 rad18 strain growth inhibition, active compounds read high
In short: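 Read-out is yeast growth inhibition, calculated against vehicle-only controls. The compound was applied to a strain engineered with DNA damage repair alterations.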

[15] = NCI Yeast Anticancer Drug Screen. Data for the rad18 strain (AID 177); conditions: S. cerevisiae rad18 mutant growth inhibition, active compounds read high
In short: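 Growth of the mutant yeast strain after compound exposure, normalised to vehicle-only cultures.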

[16] = at 5.0 µM (retest, dose inferred, filed as 0.5)
[17] = at 50.0 µM (retest, dose inferred, filed as 5.0)

Measured: growth inhibition

C[C@]12CCc3nonc3C1CC[C@@H]1C2CC[C@]2(C)C(=O)CCC12 (stereo partly specified)
active: [5]; at 100.0 µM 76% | [8]; [17] 73% | [8]; at 50.0 µM 81.5% | [11]; [17] 76%
inactive: [1]; at 1.2 µM 4% | [1]; at 3.7 µM 5% | [1]; at 11.0 µM 22% | [1]; at 33.0 µM 36% | [1]; at 100.0 µM 66% | [2]; at 1.2 µM 0% | [2]; at 3.7 µM -2% | [2]; at 11.0 µM -4% | [2]; at 33.0 µM 6% | [2]; at 100.0 µM 21% | [3]; at 1.2 µM 0% | [3]; at 3.7 µM 1% | [3]; at 11.0 µM 5% | [3]; at 33.0 µM 12% | [3]; at 100.0 µM 13% | [4]; at 1.2 µM 8% | [4]; at 3.7 µM 6% | [4]; at 11.0 µM 19% | [4]; at 33.0 µM 42% | [4]; at 100.0 µM 59% | [5]; at 1.2 µM 11% | [5]; at 3.7 µM 7% | [5]; [16] 51% | [5]; at 11.0 µM 28% | [5]; at 33.0 µM 62% | [5]; [17] 68% | [5]; at 50.0 µM 68% | [6]; at 1.2 µM -1% | [6]; at 3.7 µM -3% | [6]; [16] 26% | [6]; at 11.0 µM 10% | [6]; at 33.0 µM 15% | [6]; [17] 40% | [6]; at 50.0 µM 33.2% | [6]; at 100.0 µM 36% | [7]; at 1.2 µM 27% | [7]; at 3.7 µM 38% | [7]; at 11.0 µM 38% | [7]; at 33.0 µM 46% | [7]; at 100.0 µM 60% | [8]; [16] 46% | [9]; at 1.2 µM 17% | [9]; at 3.7 µM 25% | [9]; at 11.0 µM 28% | [9]; at 33.0 µM 41% | [9]; at 100.0 µM 51% | [10]; [16] 54% | [10]; [17] 57% | [10]; at 50.0 µM 44.1% | [11]; at 1.2 µM 1% | [11]; at 3.7 µM 6% | [11]; [16] 14% | [11]; at 11.0 µM 19% | [11]; at 33.0 µM 24% | [11]; at 50.0 µM 35.8% | [11]; at 100.0 µM 49% | [12]; at 1.2 µM 5% | [12]; at 3.7 µM 6% | [12]; at 11.0 µM 1% | [12]; at 33.0 µM 14% | [12]; at 100.0 µM 39% | [13]; at 1.2 µM -4% | [13]; at 3.7 µM -3% | [13]; at 11.0 µM -1% | [13]; at 33.0 µM 19% | [13]; at 100.0 µM 50% | [14]; [16] 46% | [14]; [17] 68% | [14]; at 50.0 µM 56.9%

COC(=O)C1c2cc3c(c(O)c2C(O)CC1(C)O)C(=O)c1c(O)cc2c(c1C3=O)OC1OC2(C)C(O)C(N(C)C)C1O (stereo unspecified)
active: [1]; at 33.0 µM 85% | [1]; at 100.0 µM 93% | [2]; at 100.0 µM 75% | [4]; at 100.0 µM 95% | [5]; at 11.0 µM 86% | [5]; at 33.0 µM 94% | [5]; at 50.0 µM 98% | [5]; at 100.0 µM 93% | [6]; at 33.0 µM 96% | [6]; [17] 92% | [6]; at 50.0 µM 95.3% | [6]; at 100.0 µM 94% | [7]; at 11.0 µM 79% | [7]; at 33.0 µM 97% | [7]; at 100.0 µM 92% | [8]; at 50.0 µM 98% | [9]; at 33.0 µM 73% | [9]; at 100.0 µM 89% | [10]; [17] 85% | [10]; at 50.0 µM 78.2% | [11]; at 33.0 µM 95% | [11]; [17] 97% | [11]; at 50.0 µM 90.9% | [11]; at 100.0 µM 93% | [12]; at 33.0 µM 80% | [12]; at 100.0 µM 93% | [13]; at 11.0 µM 70% | [13]; at 33.0 µM 96% | [13]; at 100.0 µM 94% | [14]; [17] 98% | [14]; at 50.0 µM 95.2% | [15]; at 11.0 µM 75% | [15]; at 33.0 µM 94% | [15]; at 100.0 µM 91%
inactive: [1]; at 1.2 µM 0% | [1]; at 3.7 µM 16% | [1]; at 11.0 µM 50% | [2]; at 1.2 µM 2% | [2]; at 3.7 µM 1% | [2]; at 11.0 µM 17% | [2]; at 33.0 µM 34% | [3]; at 1.2 µM -1% | [3]; at 3.7 µM 18% | [3]; at 11.0 µM 39% | [3]; at 33.0 µM 61% | [3]; at 100.0 µM 65% | [4]; at 1.2 µM -7% | [4]; at 3.7 µM 9% | [4]; at 11.0 µM 14% | [4]; at 33.0 µM 52% | [5]; at 1.2 µM 1% | [5]; at 3.7 µM 37% | [5]; [16] 24% | [5]; [17] 64% | [6]; at 1.2 µM -3% | [6]; at 3.7 µM 3% | [6]; [16] 12% | [6]; at 11.0 µM 37% | [7]; at 1.2 µM 0% | [7]; at 3.7 µM 16% | [8]; [16] -3% | [8]; [17] 15% | [9]; at 1.2 µM -7% | [9]; at 3.7 µM 1% | [9]; at 11.0 µM 31% | [10]; [16] 27% | [11]; at 1.2 µM -4% | [11]; at 3.7 µM 3% | [11]; [16] -26% | [11]; at 11.0 µM 55% | [12]; at 1.2 µM 0% | [12]; at 3.7 µM 5% | [12]; at 11.0 µM 28% | [13]; at 1.2 µM -4% | [13]; at 3.7 µM 18% | [14]; [16] 9% | [15]; at 1.2 µM 1% | [15]; at 3.7 µM 13%
